Measured values: the supplement of paper PMC10338343
± gives the standard deviation.

Test system: MILI (PIWIL2) piRISC loaded with L1MC piRNA (26 nt)
Assay: pre-steady-state target cleavage rate (min^-1); guide: L1MC piRNA 5'p-UAACUAAAUACUAUGCAAGCUGUAGG; MIWI and MILI are mouse PIWI proteins and EfPiwi is from a freshwater sponge; tags in brackets are library labels; higher = faster piRNA-guided slicing of the target
How it was run: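 The method was Cleave-'n-Seq, in which uncleaved targets from a transcribed, DNA-blocked target RNA library were sequenced after exposure to active affinity-purified piRISC carrying one synthetic guide, with or without GTSF1 partner protein. Reactions contained 0.1 nM library, 1 nM piRISC and, where present, 500 nM GTSF1 in HEPES–potassium acetate buffer at 33 °C for 0–8 or 0–960 min. Reads were normalised to depth and to weakly complementary targets, three trials were pooled, and k3 was capped at 0.0001 min^-1. The pre-steady-state cleavage rate came from a burst-and-steady-state fit.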

[1] = auxiliary factor: 500 nM mouse GTSF1
[2] = auxiliary factor: none (no GTSF1)

Sequence | pre-steady-state target cleavage rate [1] | pre-steady-state target cleavage rate [2]
UCCUGGUACAGCUUGCAUACUAUUUAGUUA | 0.104 ± 0.024 | 0.00577 ± 0.0035
UCCUGGAUGUCGAUGCAUAGUAGUUUAGUUA | 0.0201 ± 0.005 | 0.00577 ± 0.0027
UCCUGGAUGUGUUGCAUAGUAUUUAGUUA | 0.173 ± 0.022 | 0.00684 ± 0.0022
UCCUGGAUGUCGUUGCAUAGUCUUUAGUUA | 0.0286 ± 0.0084 | 0.00414 ± 0.0025
UCCUGGAUCAGCUUGCAUAGUCAUUUAGUUA | 0.0161 ± 0.0075 | 0.00581 ± 0.0023
UCCUGGAACUCGUUGCAUAGUAUUUAGUAA | 0.165 ± 0.021 | 0.00378 ± 0.002
UCCUGGAUGAGGUUGCAAAGUAUUUAGUUA | 0.0323 ± 0.0068 | 0.00826 ± 0.0022
UCCUGGAUGAGCUAGCAAAGUAUUUAGUUA | 0.0455 ± 0.0079 | 0.00456 ± 0.0024
UCCUGGAUGAGCUUGGAAAGUAUUUAGUUA | 0.0843 ± 0.011 | 0.00571 ± 0.0018
UCCUGGAUGUCGAAGCAUAGUAUUUAGUUG [g2:g16:cont:t1G] | 0.0225 ± 0.0063 | 0.00543 ± 0.0019
UCCUGGAUGUCGUUGCACAGUAUUUAGUUA | 0.0899 ± 0.011 | 0.00642 ± 0.0028
UCCUGGUACAGCUUGCAUACUAAUUAGUUA | 0.0462 ± 0.019 | 0.00356 ± 0.0031
UCCUGGAUGUGGUUGCAUAGUAUUAAGUUA | 0.171 ± 0.048 | 0.00678 ± 0.0029
UCCUGGAUGACCUUGCUUAGUAUUUAGUUA | 0.114 ± 0.019 | 0.00599 ± 0.0028
UCCUGGAUGUGCAUGCAUUGUAUUUAGUUA | 0.0212 ± 0.0051 | 0.00604 ± 0.0024
UCCUGGAUGUGGUUGCUUAGUAUUUAGUUA | 0.107 ± 0.02 | 0.0132 ± 0.0037
UCCUGGUACAGCUUGCAUUGUAUAUAGUUA | 0.087 ± 0.018 | 0.00415 ± 0.0033
UCCUGGAUGUGCUAGCAAAGUAUUUAGUUA | 0.0105 ± 0.0034 | 0.00469 ± 0.0015
UCCUGGAUCAGCUUGCAUAGUUUAUAGUUA | 0.0204 ± 0.008 | 0.00545 ± 0.0025
UCCUGGAACAGCUUCGUUAGUAUUUAGUUA | 0.181 ± 0.013 | 0.00414 ± 0.0022

Sequence | pre-steady-state target cleavage rate [1] | pre-steady-state target cleavage rate [2]
UCCUGGAUGUCGAUGCAUAGUAUAUUAGUUA | 0.0713 ± 0.015 | 0.00716 ± 0.0023
UCCUGGAUGUCGAUGCAUAGUAUUUAGUA | 0.0708 ± 0.011 | 0.00401 ± 0.0022
UCCUGGAACAGCUAGCAUAGUUUUUAGUUA | 0.0448 ± 0.0092 | 0.00311 ± 0.0024
UCCUGGAUGUCGAAGCAUAGUAUCUUAGUUA | 0.0223 ± 0.0048 | 0.00455 ± 0.0025
UCCUGGAUCAGCCUGCAUAGUAUUUAGUUA | 0.244 ± 0.026 | 0.0068 ± 0.0031
UCCUGGAUGUGCUUGCAUAGUAUUUAGUGUA | 0.101 ± 0.015 | 0.00366 ± 0.0034
UCCUGCUACAGCUUGGUUAGUAUUUAGUUA | 0.262 ± 0.015 | 0.0061 ± 0.002
UCCUGGAUGUCGAUGCAUAGUAUUUAGUUC [g2:g17:cont:t1C] | 0.0657 ± 0.0091 | 0.00831 ± 0.0023
UCCUGGUUCAGCUUGCAUAGAAUUUAGUUA | 0.0374 ± 0.011 | 0.003 ± 0.0029
UCCUGGAUGUCCUUGCAUAGUAUCUUAGUUA | 0.0833 ± 0.017 | 0.00566 ± 0.0029
UCCUGGUACAGCUUGCUUUGUAUUUAGUUA | 0.123 ± 0.017 | 0.0068 ± 0.0025
UCCUGGAUGUCGAUGCAUAGUUUUUAGUUA | 0.0108 ± 0.0042 | 0.0052 ± 0.002
UCCUGGAUGUCGAUGCAUAGUGUUUAGUUA | 0.0372 ± 0.0094 | 0.0049 ± 0.0026
UCCUGGAUCAGCUUGCAUUGUAUUUUGUUA | 0.1 ± 0.019 | 0.00344 ± 0.0026
UCCUGGAAGAGCUUGGAUAGUAUUUAGUUA | 0.178 ± 0.0086 | 0.00531 ± 0.0023
UCCUGGAUGAGGUUGCAUAGUAUUAAGUUA | 0.0422 ± 0.018 | 0.00493 ± 0.0031
UCCUGGUACAGGUUGCAUAGUAAUUAGUUA | 0.325 ± 0.041 | 0.00664 ± 0.0029
UCCUGCUACAGCUAUGCAUAGUAUUUAGUUA | 0.257 ± 0.022 | 0.0069 ± 0.0021
UCCUCCUACAGCUUGCAUUGUAUUUACUUA | 0.145 ± 0.021 | 0.00286 ± 0.0022
UCCUGGUACAGCUUGCUAGUAUUUAGUUA | 0.0128 ± 0.0057 | 0.00634 ± 0.002

Sequence | pre-steady-state target cleavage rate [1] | pre-steady-state target cleavage rate [2]
UCCUGGAUGUCGUUGCAUAGUAUUUGGUUA | 0.145 ± 0.031 | 0.00722 ± 0.003
UCCUGGAUGUCCUUGCUUAGUUUUUAGUUA | 0.0152 ± 0.0067 | 0.00494 ± 0.0023
UCCUCCUACAGCUUGCAUAGUAGUUAGUUA | 0.192 ± 0.026 | 0.00325 ± 0.0032
UCCUGGAUGUCCUUGCAUUGUUUUUAGUUA | 0.00791 ± 0.0055 | 0.00421 ± 0.0023
UCCUGGAUGUGCUUGGAUAGUAUUUAGUUA | 0.115 ± 0.013 | 0.00702 ± 0.0024
UCCUGGAUGUCGAAGCAUAGUGUUUAGUUA | 0.0115 ± 0.0044 | 0.00454 ± 0.0019
UCCUGGUUCAGGUUGCAUAGUAUUUAGUUA | 0.21 ± 0.023 | 0.0182 ± 0.005
UCCUGCUACAGGUUGCAUAGUAAUUAGUUA | 0.216 ± 0.032 | 0.00697 ± 0.0026
UCCUGGUACGAGCUUGCAUAGUAUUUAGUUA | 0.247 ± 0.045 | 0.0102 ± 0.0039
UCCUGGAUGUCGAUGCAUAGUAUUUAGUAUA | 0.0977 ± 0.016 | 0.00504 ± 0.0027
UCCUGGAUCAGCUUGCAUAGUAUUAACUUA | 0.0348 ± 0.011 | 0.00289 ± 0.0028
UCCUGGAUGUCGAUGCAUAGUAUUUGAGUUA | 0.125 ± 0.027 | 0.00324 ± 0.0024
UCCUGGAUGUGCUUGGUAAGUAUUUAGUUA | 0.00666 ± 0.0036 | 0.00551 ± 0.0023
UCCUGGAUGUGCAUGGAUAGUAUUUAGUUA | 0.11 ± 0.013 | 0.0094 ± 0.0023
UCCUGGAUGUCCUUGCUUAGUAUUUUGUUA | 0.0587 ± 0.018 | 0.00384 ± 0.003
UCCUGGAUGUCCUUGCAUAGUAUAUAGUUA | 0.149 ± 0.026 | 0.00505 ± 0.0026
UCCUGGAUGUCCUUGCAUAGGUAUUUAGUUA | 0.00785 ± 0.0038 | 0.00689 ± 0.0025
UCCUGGAUGUCGUUGCAUAGUAAAUAGUUA | 0.0599 ± 0.019 | 0.00437 ± 0.0023
UCCUGGAACAGCUUGGAUAGUAUAUAGUUA | 0.215 ± 0.027 | 0.00403 ± 0.0027
UCCUGGAUGUGCUUGCAGAGUAUUUAGUUA | 0.0463 ± 0.009 | 0.00711 ± 0.0023
